Test results: PubChem BioAssay AID1159580 (chemical genetic matrix, 2015)
The whole screen tested about 5,500 compounds, of which about 2,000 (36%) were called active. About 18% were inconclusive and are not listed. Rule as the data show it: active = normalized growth mostly below about 0.91 (no sharp cut-off); inconclusive = no clear call, values can overlap the other calls; inactive = mostly above about 0.92. The list shows a part of the results.

Assay: chemical genetic growth profiling, strain panel (AID 1159580);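 also: tested at 20 µM; growth read once vehicle control cultures reached saturation at 30 °C; 1 = growth at the plate median or of vehicle wells; lower values mean less growth of the strain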
Conditions: S. cerevisiae deletion strains, growth OD

Measured: normalized growth

O=C(O)CCC(=O)Nc1ccc(S(=O)(=O)Nc2nccs2)cc1
inactive: locus YAL021C, strain ccr4, active compounds read low 1 | locus YAL026C, strain drs2, active compounds read low 1 | locus YAL030W, strain snc1, active compounds read low 1.03 | locus YBL061C, strain skt5, active compounds read low 0.994 | locus YBR009C, strain hhf1, active compounds read low 1.02 | locus YBR023C, strain chs3, active compounds read low 0.993 | locus YBR171W, strain sec66, active compounds read low 0.997 | locus YBR231C, strain swc5, active compounds read low 0.996 | locus YBR279W, strain paf1, active compounds read low 0.989 | locus YCL016C, strain dcc1, active compounds read low 0.985 | locus YCL061C, strain MRC1, active compounds read low 0.996 | locus YCL069W, strain vba3, active compounds read low 1 | locus YCR088W, strain abp1, active compounds read low 0.994 | locus YDL005C, strain med2, active compounds read low 0.987 | locus YDL040C, strain nat1, active compounds read low 0.999 | locus YDR001C, strain nth1, active compounds read low 1 | locus YDR069C, strain doa4, active compounds read low 1 | locus YDR137W, strain rgp1, active compounds read low 0.989 | locus YDR159W, strain sac3, active compounds read low 0.922 | locus YDR195W, strain ref2 0.967 | locus YDR297W, strain sur2, active compounds read low 1.01 | locus YDR334W, strain swr1, active compounds read low 0.989 | locus YDR335W, strain msn5, active compounds read low 0.992 | locus YDR392W, strain spt3, active compounds read low 0.912 | locus YEL003W, strain gim4, active compounds read low 1.02 | locus YEL037C, strain rad23, active compounds read low 1.01 | locus YEL061C, strain CIN8 (second series), active compounds read low 1.02 | locus YER015W, strain faa2, active compounds read low 1 | locus YER016W, strain bim1, active compounds read low 0.981 | locus YER111C, strain swi4, active compounds read low 1.01 | locus YER155C, strain BEM2 (second series), active compounds read low 0.981 | locus YFR010W, strain ubp6, active compounds read low 1 | locus YGL167C, strain pmr1, active compounds read low 0.995 | locus YGL173C, strain kem1, active compounds read low 0.987 | locus YGL227W, strain vid30, active compounds read low 0.994 | locus YGL240W, strain doc1, active compounds read low 1 | locus YGL253W, strain hxk2, active compounds read low 1 | locus YHR013C, strain ard1, active compounds read low 0.983 | locus YHR027C, strain rpn1, active compounds read low 0.991 | locus YHR030C, strain SLT2, active compounds read low 1.04 | locus YHR079C, strain IRE1, active compounds read low 1.06 | locus YHR142W, strain chs7, active compounds read low 1 | locus YJL092W, strain hpr5, active compounds read low 1 | locus YJL095W, strain BCK1 (second series), active compounds read low 0.996 | locus YJL095W, strain BCK1, active compounds read low 1.01 | locus YJL115W, strain asf1, active compounds read low 0.997 | locus YJL129C, strain trk1, active compounds read low 0.994 | locus YJL154C, strain vps35, active compounds read low 0.99 | locus YJL164C, strain tpk1, active compounds read low 0.998 | locus YJL166W, strain qcr8, active compounds read low 1 | locus YJL187C, strain SWE1, active compounds read low 1.01 | locus YJR066W, strain TOR1, active compounds read low 0.998 | locus YKL160W, strain elf1, active compounds read low 1.01 | locus YKR026C, strain gcn3, active compounds read low 1 | locus YKR091W, strain srl3, active compounds read low 0.998 | locus YLL001W, strain dnm1, active compounds read low 1.01 | locus YLL026W, active compounds read low 0.987 | locus YLL041C, strain sdh2, active compounds read low 1.01 | locus YLR027C, strain aat2, active compounds read low 1.01 | locus YLR113W, strain HOG1, active compounds read low 1.02 | locus YLR221C, strain rsa3, active compounds read low 1 | locus YLR258W, strain gsy2, active compounds read low 0.993 | locus YLR262C, strain YPT6 (second series), active compounds read low 1.01 | locus YLR320W, strain mms22, active compounds read low 0.976 | locus YLR342W, strain FKS1, active compounds read low 1 | locus YLR357W, strain rsc2, active compounds read low 0.991 | locus YLR370C, strain arc18, active compounds read low 1 | locus YLR384C, strain iki3, active compounds read low 1 | locus YML120C, strain ndi1, active compounds read low 1.02 | locus YMR058W, strain fet3, active compounds read low 1 | locus YMR125W, strain sto1, active compounds read low 0.977 | locus YMR129W, active compounds read low 0.977 | locus YMR205C, strain PFK2, active compounds read low 0.985 | locus YMR231W, strain pep5, active compounds read low 1 | locus YNL071W, strain lat1, active compounds read low 1.01 | locus YNL183C, strain NPR1, active compounds read low 0.968 | locus YNL209W, strain ssb2, active compounds read low 1 | locus YNL248C, strain rpa49, active compounds read low 1.02 | locus YNL322C, strain KRE1 (second series), active compounds read low 0.966 | locus YNR049C, strain mso1, active compounds read low 0.999 | locus YOR001W, strain rrp6, active compounds read low 0.998 | locus YOR070C, strain gyp1, active compounds read low 0.998 | locus YOR080W, strain dia2, active compounds read low 0.987 | locus YOR083W, strain WHI5, active compounds read low 0.938 | locus YOR106W, strain vam3, active compounds read low 0.979 | locus YOR231W, strain MKK1, active compounds read low 1.07 | locus YOR265W, strain rbl2, active compounds read low 1.01 | locus YOR270C, strain vph1, active compounds read low 1.03 | locus YOR290C, strain snf2, active compounds read low 0.984 | locus YPL051W, strain arl3, active compounds read low 0.995 | locus YPL078C, strain atp4, active compounds read low 0.984 | locus YPL106C, strain sse1, active compounds read low 0.944 | locus YPL240C, strain hsp82, active compounds read low 0.995 | locus YPL256C, strain CLN2, active compounds read low 1.01
active: locus YCL011C, strain gbp2, active compounds read low 0.728
